Common to all, as to experiment: DAPPL (digital affinity profiling via proximity ligation, sequencing); 10 mM Tris-HCl pH 7.5, 50 mM NaCl, 1 mM DTT, 4% glycerol, room temperature, 30 min; GST-TFs on glutathione beads, 16-mer random dsDNA library, 0.1% formaldehyde crosslink after washing; high values mean tight binding
One test addresses T1, FLI1 (Homo sapiens, UniProt Q01543 1-452).
T1 sequence: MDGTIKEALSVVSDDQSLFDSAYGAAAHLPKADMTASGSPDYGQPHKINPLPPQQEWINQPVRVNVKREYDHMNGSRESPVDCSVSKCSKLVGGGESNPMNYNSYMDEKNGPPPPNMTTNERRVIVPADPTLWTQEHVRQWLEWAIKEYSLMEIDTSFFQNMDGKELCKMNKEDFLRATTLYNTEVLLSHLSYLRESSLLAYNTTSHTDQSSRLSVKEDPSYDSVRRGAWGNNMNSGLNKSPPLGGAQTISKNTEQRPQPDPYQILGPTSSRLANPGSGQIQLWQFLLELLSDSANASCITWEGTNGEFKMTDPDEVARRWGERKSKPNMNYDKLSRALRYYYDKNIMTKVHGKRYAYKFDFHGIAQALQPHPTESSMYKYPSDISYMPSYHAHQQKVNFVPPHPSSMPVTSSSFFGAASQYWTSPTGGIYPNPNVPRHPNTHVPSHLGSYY
The conditions noted are these: protein: recombinant; tags: N-terminal GST; dsDNA, one strand shown. Put shortly: (§1)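 In yeast, human transcription factors were expressed with a GST fusion, then pulled down on glutathione beads and given DNA barcodes. Pooled with a tag-only sample, they were exposed to 200 nmole of a 16-mer random double-stranded DNA library (Tris/NaCl/DTT/glycerol buffer, room temperature, 30 min), washed, crosslinked with 0.1% formaldehyde, proximity-ligated using BsaI/T4 ligase for 1 h at 37 °C, PCR-amplified and read on an Illumina NextSeq500. Each hexamer's frequency of reads for a factor, divided by the matching frequency for the tag-only sample, gives the binding signal.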

The next test deals with T2, ELK1 (Homo sapiens, UniProt P19419 1-428).
T2 sequence: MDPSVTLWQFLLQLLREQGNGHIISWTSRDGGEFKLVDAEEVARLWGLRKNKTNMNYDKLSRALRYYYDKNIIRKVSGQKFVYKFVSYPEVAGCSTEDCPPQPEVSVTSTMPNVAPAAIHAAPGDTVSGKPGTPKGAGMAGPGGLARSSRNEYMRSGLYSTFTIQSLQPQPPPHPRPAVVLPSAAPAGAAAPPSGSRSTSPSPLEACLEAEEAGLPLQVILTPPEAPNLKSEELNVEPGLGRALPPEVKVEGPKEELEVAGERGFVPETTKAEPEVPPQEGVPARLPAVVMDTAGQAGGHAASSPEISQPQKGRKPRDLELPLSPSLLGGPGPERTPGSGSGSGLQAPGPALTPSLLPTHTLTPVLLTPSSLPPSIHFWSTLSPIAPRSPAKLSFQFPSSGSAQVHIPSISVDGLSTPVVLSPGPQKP
As to conditions: protein: recombinant; tags: N-terminal GST; dsDNA, one strand shown. Put shortly:
as §1

The next test deals with T3, GABPA (Homo sapiens, UniProt Q06546 1-454).
T3 sequence: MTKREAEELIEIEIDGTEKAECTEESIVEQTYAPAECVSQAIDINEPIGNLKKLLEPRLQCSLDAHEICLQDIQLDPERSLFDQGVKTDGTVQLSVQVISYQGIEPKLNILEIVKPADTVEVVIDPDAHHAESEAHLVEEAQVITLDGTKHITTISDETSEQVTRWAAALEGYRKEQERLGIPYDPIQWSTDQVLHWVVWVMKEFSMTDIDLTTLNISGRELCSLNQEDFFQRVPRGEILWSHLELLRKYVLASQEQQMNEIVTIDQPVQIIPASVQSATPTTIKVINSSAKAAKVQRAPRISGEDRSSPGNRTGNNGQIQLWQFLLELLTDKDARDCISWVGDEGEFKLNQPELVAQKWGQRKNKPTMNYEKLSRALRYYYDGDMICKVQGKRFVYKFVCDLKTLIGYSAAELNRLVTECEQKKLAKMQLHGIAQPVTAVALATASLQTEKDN
The conditions noted are these: protein: recombinant; tags: N-terminal GST; dsDNA, one strand shown. The gist of the method:
as §1

A further test concerns the target T4, ERG (Homo sapiens, UniProt P11308 1-479).
T4 sequence: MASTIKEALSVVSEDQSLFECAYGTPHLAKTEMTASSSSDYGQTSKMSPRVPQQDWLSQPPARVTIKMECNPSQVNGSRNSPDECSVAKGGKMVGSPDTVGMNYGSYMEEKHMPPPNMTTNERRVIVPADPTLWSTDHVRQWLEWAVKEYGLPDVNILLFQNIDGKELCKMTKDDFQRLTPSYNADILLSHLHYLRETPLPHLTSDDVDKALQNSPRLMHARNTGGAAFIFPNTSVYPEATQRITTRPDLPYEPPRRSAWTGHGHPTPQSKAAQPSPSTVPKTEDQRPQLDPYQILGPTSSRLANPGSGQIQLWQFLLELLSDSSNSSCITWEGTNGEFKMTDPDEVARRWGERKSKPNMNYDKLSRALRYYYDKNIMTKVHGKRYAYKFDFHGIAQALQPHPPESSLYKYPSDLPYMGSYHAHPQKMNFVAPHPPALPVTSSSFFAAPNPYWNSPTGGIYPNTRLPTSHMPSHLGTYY
The conditions noted are these: protein: recombinant; tags: N-terminal GST; dsDNA, one strand shown. Put shortly:
as §1

Another test has as its target ELF1 (Homo sapiens, UniProt P32519 1-619). As to conditions: protein: recombinant; tags: N-terminal GST; dsDNA, one strand shown. Put shortly: as §1
The target of another test is T5, EHF (Homo sapiens, UniProt Q9NZC4 1-300).
T5 sequence: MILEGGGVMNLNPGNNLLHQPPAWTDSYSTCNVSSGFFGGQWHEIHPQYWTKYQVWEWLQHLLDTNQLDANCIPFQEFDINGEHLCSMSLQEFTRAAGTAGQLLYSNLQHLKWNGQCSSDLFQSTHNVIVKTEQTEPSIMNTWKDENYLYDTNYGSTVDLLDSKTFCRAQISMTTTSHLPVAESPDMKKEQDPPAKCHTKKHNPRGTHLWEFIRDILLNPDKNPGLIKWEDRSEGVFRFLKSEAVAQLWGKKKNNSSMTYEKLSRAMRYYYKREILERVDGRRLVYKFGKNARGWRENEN
The conditions noted are these: protein: recombinant; tags: N-terminal GST; dsDNA, one strand shown. The gist of the method: as §1

The target in another test is SPI1 (Homo sapiens, UniProt P17947 1-270). The conditions noted are these: protein: recombinant; tags: N-terminal GST; dsDNA, one strand shown. The gist of the method: as §1
For another test, the target named is SPIB (Homo sapiens, UniProt Q01892 1-262). As to conditions: protein: recombinant; tags: N-terminal GST; dsDNA, one strand shown. The gist of the method: as §1
Another test has as its target T6, ELK3 (Homo sapiens, UniProt P41970 1-407).
T6 sequence: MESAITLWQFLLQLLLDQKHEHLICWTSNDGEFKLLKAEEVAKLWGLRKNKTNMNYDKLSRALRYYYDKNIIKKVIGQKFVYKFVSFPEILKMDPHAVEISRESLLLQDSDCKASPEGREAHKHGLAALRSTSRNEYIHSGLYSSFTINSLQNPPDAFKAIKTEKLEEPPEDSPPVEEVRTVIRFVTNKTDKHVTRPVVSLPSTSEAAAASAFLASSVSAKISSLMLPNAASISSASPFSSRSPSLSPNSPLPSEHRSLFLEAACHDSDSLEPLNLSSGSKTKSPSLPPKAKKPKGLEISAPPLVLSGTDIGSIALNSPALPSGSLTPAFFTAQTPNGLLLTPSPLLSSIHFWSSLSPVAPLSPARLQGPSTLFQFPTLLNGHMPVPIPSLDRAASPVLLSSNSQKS
As to conditions: protein: recombinant; tags: N-terminal GST; dsDNA, one strand shown. Put shortly:
as §1

The next test addresses T7, FEV (Homo sapiens, UniProt Q99581 1-238).
T7 sequence: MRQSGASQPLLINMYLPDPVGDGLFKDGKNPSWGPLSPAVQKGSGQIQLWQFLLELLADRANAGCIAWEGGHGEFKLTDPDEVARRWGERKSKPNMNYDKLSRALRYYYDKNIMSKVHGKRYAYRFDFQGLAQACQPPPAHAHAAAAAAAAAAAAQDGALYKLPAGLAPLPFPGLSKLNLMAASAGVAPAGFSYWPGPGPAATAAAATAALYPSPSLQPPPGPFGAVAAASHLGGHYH
As to conditions: protein: recombinant; tags: N-terminal GST; dsDNA, one strand shown. The gist of the method: as §1

Another test deals with ETV5 (Homo sapiens, UniProt P41161 1-510). The conditions noted are these: protein: recombinant; tags: N-terminal GST; dsDNA, one strand shown. The gist of the method: as §1
In the next test the target is HSF1 (Homo sapiens, UniProt Q00613 1-529). As to conditions: protein: recombinant; tags: N-terminal GST; chain copies: 3; dsDNA, one strand shown. The gist of the method:
as §1

A further test has as its target T8, SPIC (Homo sapiens, UniProt Q8N5J4 1-248).
T8 sequence: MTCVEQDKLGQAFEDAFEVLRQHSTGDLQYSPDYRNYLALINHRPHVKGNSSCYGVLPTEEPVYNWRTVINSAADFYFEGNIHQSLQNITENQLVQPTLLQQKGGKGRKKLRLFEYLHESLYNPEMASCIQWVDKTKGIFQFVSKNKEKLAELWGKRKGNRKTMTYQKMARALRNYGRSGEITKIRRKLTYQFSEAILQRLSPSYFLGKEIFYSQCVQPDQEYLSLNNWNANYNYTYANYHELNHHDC
The conditions noted are these: protein: recombinant; tags: N-terminal GST; dsDNA, one strand shown. Put shortly:
as §1

The next test has as its target ELF4 (Homo sapiens, UniProt Q99607 1-663). The conditions noted are these: protein: recombinant; tags: N-terminal GST; dsDNA, one strand shown. The gist of the method: as §1
A further test concerns the target T9, ELK4 (Homo sapiens, UniProt P28324-2 1-405).
T9 sequence: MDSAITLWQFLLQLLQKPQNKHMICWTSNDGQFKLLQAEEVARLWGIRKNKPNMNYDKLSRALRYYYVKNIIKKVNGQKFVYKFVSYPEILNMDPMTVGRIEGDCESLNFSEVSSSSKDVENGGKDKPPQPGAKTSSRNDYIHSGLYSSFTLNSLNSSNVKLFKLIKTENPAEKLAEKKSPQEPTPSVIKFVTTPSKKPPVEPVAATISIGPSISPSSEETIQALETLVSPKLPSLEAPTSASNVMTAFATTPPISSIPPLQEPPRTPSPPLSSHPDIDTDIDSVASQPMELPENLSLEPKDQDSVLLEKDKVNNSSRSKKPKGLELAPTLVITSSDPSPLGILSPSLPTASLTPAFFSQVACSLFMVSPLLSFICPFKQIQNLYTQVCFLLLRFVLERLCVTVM
The conditions noted are these: protein: recombinant; tags: N-terminal GST; dsDNA, one strand shown. The gist of the method:
as §1

In a further test the target is T10, ETV2 (Homo sapiens, UniProt O00321 1-342).
T10 sequence: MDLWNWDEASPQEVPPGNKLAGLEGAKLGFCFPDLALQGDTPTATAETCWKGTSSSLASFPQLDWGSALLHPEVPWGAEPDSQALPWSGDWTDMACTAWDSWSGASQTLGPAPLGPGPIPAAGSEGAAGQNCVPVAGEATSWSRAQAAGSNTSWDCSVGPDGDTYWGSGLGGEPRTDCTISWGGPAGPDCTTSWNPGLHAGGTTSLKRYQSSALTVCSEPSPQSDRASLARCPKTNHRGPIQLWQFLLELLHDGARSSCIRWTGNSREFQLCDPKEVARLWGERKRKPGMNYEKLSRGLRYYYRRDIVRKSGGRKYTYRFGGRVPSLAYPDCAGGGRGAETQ
As to conditions: protein: recombinant; tags: N-terminal GST; dsDNA, one strand shown. The gist of the method: as §1

A further test concerns the target T11, ELF3 (Homo sapiens, UniProt P78545 1-371).
T11 sequence: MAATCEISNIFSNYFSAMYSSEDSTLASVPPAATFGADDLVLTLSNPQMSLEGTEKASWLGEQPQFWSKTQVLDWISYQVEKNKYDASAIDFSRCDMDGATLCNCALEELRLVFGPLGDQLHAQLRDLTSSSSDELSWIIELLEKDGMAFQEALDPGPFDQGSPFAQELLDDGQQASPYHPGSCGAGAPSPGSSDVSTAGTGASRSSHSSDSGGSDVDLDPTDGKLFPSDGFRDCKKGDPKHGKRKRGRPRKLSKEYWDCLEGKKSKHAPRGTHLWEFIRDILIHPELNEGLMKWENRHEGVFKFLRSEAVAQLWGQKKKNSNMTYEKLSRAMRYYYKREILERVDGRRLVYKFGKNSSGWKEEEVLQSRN
As to conditions: protein: recombinant; tags: N-terminal GST; dsDNA, one strand shown. The gist of the method:
as §1

A further test addresses CRX (Homo sapiens, UniProt O43186 1-299). As to conditions: protein: recombinant; tags: N-terminal GST; dsDNA, one strand shown. The gist of the method:
as §1

Another test deals with ETV1 (Homo sapiens, UniProt P50549 1-477). The conditions noted are these: protein: recombinant; tags: N-terminal GST; dsDNA, one strand shown. Put shortly: as §1
Chain of ETV1 (P50549 whole entry): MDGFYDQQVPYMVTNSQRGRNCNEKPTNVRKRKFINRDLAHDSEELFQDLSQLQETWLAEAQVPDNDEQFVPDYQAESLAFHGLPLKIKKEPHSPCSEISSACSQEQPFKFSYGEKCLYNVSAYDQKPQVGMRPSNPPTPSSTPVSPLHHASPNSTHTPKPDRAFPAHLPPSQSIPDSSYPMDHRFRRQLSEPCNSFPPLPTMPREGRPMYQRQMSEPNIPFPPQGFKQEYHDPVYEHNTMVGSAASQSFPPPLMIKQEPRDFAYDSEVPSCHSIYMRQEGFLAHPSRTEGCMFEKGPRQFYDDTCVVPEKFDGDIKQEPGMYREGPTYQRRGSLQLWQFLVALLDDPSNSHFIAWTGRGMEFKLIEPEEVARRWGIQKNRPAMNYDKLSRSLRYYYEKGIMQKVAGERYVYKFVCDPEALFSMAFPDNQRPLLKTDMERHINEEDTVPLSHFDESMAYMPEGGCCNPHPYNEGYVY

Chain of HSF1 (Q00613 whole entry): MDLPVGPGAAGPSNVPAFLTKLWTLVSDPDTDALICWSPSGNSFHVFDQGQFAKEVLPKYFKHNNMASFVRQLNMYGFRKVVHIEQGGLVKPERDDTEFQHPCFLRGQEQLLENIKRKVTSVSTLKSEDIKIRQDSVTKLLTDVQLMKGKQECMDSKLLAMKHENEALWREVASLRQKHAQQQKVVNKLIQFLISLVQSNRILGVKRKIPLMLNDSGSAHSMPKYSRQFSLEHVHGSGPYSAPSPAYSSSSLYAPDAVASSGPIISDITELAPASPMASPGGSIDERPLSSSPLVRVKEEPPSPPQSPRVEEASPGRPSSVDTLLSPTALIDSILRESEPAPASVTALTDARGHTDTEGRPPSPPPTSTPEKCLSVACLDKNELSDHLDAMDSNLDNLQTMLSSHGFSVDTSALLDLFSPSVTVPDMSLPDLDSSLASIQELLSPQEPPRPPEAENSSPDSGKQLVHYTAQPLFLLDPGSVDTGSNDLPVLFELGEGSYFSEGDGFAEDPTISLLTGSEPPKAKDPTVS
Chain of ELF1 (P32519 whole entry): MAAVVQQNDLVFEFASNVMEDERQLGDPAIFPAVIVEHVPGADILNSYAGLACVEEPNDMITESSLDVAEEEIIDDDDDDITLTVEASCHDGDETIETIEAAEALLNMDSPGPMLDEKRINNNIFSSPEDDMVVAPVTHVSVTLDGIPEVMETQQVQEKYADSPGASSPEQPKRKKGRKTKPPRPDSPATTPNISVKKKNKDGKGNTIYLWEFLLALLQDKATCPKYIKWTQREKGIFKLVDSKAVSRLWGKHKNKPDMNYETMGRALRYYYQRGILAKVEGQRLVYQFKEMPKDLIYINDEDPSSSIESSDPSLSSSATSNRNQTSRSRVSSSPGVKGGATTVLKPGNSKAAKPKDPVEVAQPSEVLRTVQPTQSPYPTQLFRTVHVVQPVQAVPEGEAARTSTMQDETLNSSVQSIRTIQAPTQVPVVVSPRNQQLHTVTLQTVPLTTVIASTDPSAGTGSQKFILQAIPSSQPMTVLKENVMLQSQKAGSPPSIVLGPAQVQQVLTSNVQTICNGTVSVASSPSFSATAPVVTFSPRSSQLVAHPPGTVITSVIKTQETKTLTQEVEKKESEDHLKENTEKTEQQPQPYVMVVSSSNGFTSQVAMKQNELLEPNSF
Chain of ETV5 (P41161 whole entry): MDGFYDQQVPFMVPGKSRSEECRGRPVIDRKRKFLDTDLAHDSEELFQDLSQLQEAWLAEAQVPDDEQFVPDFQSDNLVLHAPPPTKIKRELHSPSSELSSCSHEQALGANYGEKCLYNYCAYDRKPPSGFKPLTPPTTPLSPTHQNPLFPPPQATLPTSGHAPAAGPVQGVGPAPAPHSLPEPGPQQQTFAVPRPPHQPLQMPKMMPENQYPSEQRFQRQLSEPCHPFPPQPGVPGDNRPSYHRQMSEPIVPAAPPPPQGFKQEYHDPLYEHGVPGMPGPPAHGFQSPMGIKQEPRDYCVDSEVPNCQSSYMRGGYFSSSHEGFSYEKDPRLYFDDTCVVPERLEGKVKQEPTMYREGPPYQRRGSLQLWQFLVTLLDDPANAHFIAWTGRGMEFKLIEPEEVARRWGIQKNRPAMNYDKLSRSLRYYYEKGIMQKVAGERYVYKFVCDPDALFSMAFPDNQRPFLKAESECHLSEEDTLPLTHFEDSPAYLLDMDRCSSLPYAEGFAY
Chain of ELF4 (Q99607 whole entry): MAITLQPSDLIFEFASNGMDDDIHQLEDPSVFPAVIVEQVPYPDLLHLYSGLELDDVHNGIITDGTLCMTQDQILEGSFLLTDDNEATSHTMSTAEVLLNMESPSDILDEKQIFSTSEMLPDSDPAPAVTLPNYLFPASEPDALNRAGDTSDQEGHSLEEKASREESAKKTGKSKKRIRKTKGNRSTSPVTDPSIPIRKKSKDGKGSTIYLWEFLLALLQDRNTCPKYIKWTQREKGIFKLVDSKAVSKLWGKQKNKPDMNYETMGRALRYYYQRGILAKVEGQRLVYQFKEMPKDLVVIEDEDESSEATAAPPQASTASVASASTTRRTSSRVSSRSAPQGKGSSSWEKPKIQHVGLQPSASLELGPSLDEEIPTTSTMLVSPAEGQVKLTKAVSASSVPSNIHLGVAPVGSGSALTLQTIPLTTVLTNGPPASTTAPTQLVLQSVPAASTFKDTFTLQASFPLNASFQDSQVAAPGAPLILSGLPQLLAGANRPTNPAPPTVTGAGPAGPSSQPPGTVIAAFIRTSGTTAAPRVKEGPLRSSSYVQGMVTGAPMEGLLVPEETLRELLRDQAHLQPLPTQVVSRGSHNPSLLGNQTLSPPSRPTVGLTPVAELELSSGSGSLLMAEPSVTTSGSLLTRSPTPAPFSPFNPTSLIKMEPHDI
Chain of SPIB (Q01892 whole entry): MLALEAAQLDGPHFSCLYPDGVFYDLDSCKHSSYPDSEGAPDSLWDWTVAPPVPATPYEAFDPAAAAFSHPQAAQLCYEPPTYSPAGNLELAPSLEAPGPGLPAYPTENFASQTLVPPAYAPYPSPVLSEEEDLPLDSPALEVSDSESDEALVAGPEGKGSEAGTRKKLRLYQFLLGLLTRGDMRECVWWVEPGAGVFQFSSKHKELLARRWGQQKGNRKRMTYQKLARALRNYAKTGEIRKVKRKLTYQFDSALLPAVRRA
Chain of CRX (O43186 whole entry): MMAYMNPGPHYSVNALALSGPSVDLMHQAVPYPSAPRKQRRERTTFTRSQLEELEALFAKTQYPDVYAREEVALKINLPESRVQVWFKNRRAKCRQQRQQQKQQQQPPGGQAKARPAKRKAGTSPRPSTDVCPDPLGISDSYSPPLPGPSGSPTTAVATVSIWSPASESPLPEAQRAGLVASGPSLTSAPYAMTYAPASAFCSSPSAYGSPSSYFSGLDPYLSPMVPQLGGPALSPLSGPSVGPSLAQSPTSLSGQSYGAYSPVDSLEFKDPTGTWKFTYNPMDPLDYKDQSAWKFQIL

In the case of CTCATA, the binding signal in the test with FLI1 was 1.39 fold enrichment (6-mer frequency, TF over GST control); in the test with ELK1, 1.48 fold enrichment (6-mer frequency, TF over GST control); with GABPA, 1.36 fold enrichment (6-mer frequency, TF over GST control); with ERG, 1.3 fold enrichment (6-mer frequency, TF over GST control); in the test with ELF1, 1.38 fold enrichment (6-mer frequency, TF over GST control); in the test with EHF, 1.27 fold enrichment (6-mer frequency, TF over GST control). The binding signal in the test with SPI1 was 1.43 fold enrichment (6-mer frequency, TF over GST control); in the test with SPIB, 1.48 fold enrichment (6-mer frequency, TF over GST control); with ELK3, 1.34 fold enrichment (6-mer frequency, TF over GST control); in the test with FEV it was 1.29 fold enrichment (6-mer frequency, TF over GST control); with ETV5 it was 1.37 fold enrichment (6-mer frequency, TF over GST control); in the test with HSF1, 1.25 fold enrichment (6-mer frequency, TF over GST control). Also, the binding signal in the test with SPIC was 1.46 fold enrichment (6-mer frequency, TF over GST control); with ELF4, 1.41 fold enrichment (6-mer frequency, TF over GST control); with ELK4, 1.35 fold enrichment (6-mer frequency, TF over GST control); in the test with ETV2, 1.44 fold enrichment (6-mer frequency, TF over GST control); with ELF3 it was 1.34 fold enrichment (6-mer frequency, TF over GST control); with CRX it was 1.38 fold enrichment (6-mer frequency, TF over GST control). Also, the binding signal with ETV1 is 1.39 fold enrichment (6-mer frequency, TF over GST control).

Values taken from paper PMC7862700, “An all-to-all approach to the identification of sequence-specific readers for epigenetic DNA modifications on cytosine”.
